Results reported in PubChem BioAssay.
Calls of active or inactive are those of the source. Unless noted, how the calls were made is not given here.

Experiments:
[1] = resazurin metabolic signal in HepG2 cells – cell-based, resazurin fluorescence, 24 h, PK04 Diversity Set, profiling panel (AID 1172); conditions: HepG2 viability, higher = more signal; further: test concentration not given here
[2] = budding yeast growth changes without added modifier – OD600, strain BY4716, 24 h, basal condition, primary screen (AID 1173); conditions: S. cerevisiae BY4716 growth, OD600, 24 h; higher = more signal, called active from +8 up or from −8 down
[3] = viability profiling in MM1S myeloma cells – cell-based, resazurin fluorescence, basal, 24 h, PK04 Diversity Set, profiling panel (AID 1174); conditions: higher = more signal, called active from +8 up or from −8 down;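 further: MM1S multiple myeloma cell line; test concentration not given here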
[4] = molecular target: Dihydroorotate dehydrogenase (quinone), mitochondrial (Plasmodium falciparum (isolate 3D7)) (UniProt Q08210); assay: inhibition of P. falciparum DHODH – biochemical, C-terminal His tag, absorbance 600 nm, primary screen (AID 1175); conditions: PfDHODH enzyme, DCIP absorbance 600 nm; higher = more signal, called active from +8 up or from −8 down;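 further: recombinant parasite enzyme with a five histidine tag at its C terminus; test concentration not given here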
[5] = inhibition of PAO1 biofilm formation – strain PAO1, LB-PBS medium, absorbance 600 nm, primary screen (AID 1176); further: test concentration not given here; conditions: P. aeruginosa PAO1 growth/biofilm, A600, 12 h; higher = more signal
[6] = growth modulation of vineyard yeast isolate – strain RM11-1a, OD600, basal, 24 h, primary screen (AID 1177);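 further: cultures grown under basal conditions with no added stressor; test concentration not given here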; conditions: S. cerevisiae RM11-1a growth, OD600, 24 h; higher = more signal, called active from +8 up or from −8 down
[7] = growth of efflux-deficient E. coli DRC39 – strain DRC39, OD650, 24 h, E. coli filamentation inducers, primary screen (AID 1178);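 further: growth measured as culture turbidity by optical density at 650 nm; test concentration not given here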; conditions: E. coli DRC39 acrAB, higher = more signal, called active from +8 up or from −8 down
[8] = growth of efflux-deficient E. coli DRC39 – strain DRC39, OD650, 48 h, E. coli filamentation inducers, primary screen (AID 1179);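 further: screen aims at cell division blockers that make cells filament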; conditions: E. coli DRC39 delta-acrAB growth, higher = more signal, called active from +8 up or from −8 down
[9] = viability profiling in RPMI8226 myeloma cells – cell-based, resazurin fluorescence, basal, 24 h, PK04 Diversity Set, profiling panel (AID 1180); conditions: higher = more signal;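 further: RPMI8826 multiple myeloma cell line at 5000 cells per well; test concentration not given here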
[10] = molecular target: E3 ubiquitin-protein ligase XIAP (Homo sapiens) (UniProt P98170); assay: small molecules binding XIAP protein – biophysical, small-molecule microarray, fluorescence 635 nm, primary screen (AID 1181); conditions: higher = more signal;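 further: score merges 667 nm emission and signal to noise over triplicate slides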
Sequence of E3 ubiquitin-protein ligase XIAP (Homo sapiens) (P98170 whole entry, looked up): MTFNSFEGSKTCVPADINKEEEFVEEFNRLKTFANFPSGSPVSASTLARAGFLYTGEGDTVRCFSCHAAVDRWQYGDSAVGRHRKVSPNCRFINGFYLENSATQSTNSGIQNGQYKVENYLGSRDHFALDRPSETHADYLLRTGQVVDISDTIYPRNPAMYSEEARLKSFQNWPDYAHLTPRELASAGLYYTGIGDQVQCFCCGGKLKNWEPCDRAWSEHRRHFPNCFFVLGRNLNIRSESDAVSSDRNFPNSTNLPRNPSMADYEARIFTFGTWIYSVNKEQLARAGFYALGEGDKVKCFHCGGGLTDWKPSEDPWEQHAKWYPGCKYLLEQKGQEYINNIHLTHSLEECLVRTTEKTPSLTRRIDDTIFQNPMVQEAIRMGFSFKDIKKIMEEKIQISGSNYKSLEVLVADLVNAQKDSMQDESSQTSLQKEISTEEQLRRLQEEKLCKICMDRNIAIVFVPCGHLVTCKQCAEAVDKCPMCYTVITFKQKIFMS

Sequence of Dihydroorotate dehydrogenase (quinone), mitochondrial (Plasmodium falciparum (isolate 3D7)) (Q08210 whole entry, looked up): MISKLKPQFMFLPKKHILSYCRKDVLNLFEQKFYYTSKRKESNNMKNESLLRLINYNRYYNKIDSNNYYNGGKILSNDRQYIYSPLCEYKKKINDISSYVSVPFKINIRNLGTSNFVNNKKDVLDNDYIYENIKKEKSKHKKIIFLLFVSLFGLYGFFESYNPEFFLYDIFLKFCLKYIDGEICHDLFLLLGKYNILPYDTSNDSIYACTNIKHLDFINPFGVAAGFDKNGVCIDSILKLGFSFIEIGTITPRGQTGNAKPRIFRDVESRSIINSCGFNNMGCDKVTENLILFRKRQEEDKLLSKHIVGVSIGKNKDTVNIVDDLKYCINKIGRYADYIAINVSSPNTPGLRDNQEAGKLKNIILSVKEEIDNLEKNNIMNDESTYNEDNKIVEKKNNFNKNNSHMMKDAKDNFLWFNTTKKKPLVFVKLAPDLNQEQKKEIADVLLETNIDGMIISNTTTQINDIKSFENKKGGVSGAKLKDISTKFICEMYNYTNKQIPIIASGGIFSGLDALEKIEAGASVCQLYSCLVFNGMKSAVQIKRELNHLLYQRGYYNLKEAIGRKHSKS

Compound | z-score [1] | z-score [2] | z-score [3] | composite z-score [4] | z-score [5] | z-score [6] | z-score [7] | z-score [8] | z-score [9] | composite z-score [10]
O=C1c2ccccc2[C@](Cc2ccccc2I)(C(=O)NC2CC2)[C@H](c2ccc(CO)cc2)N1Cc1ccccc1 | 0.621 | 0.401 (inactive) | 0.414 (inactive) | 0.159 (inactive) | 0.14 (inactive) | -0.377 (inactive) | -0.0358 (inactive) | 0.0388 (inactive) | 0.535 | -0.0663
CC(=O)N1Cc2ccccc2C[C@@]2(COC(c3ccc(OCCCO)cc3)=N2)C1=O | 1.17 | -0.797 (inactive) | -0.15 (inactive) | -0.469 (inactive) | 2.26 (inactive) | -0.723 (inactive) | 1.73 (inactive) | 2.3 (inactive) | 0.266 | 1.2
CC(C)C[C@@H]1NC(=O)[C@@H]2C[C@H](C(=O)NCCCCCN)[C@H](c3cccc(OCCO)c3)N2C1=O | -0.573 | -1.22 (inactive) | 0.522 (inactive) | -1.78 (inactive) | 0.792 (inactive) | -2.75 (inactive) | 1.06 (inactive) | 1.75 (inactive) | 0.465 | 0.0337
C=C(C)C1C(=C)CN([C@H](CO)c2ccccc2)C1=O (stereo not given in full) | 1.04 | -2.16 (inactive) | 0.267 (inactive) | -0.232 (inactive) | -0.611 (inactive) | 0.229 (inactive) | 0.692 (inactive) | -0.829 (inactive) | -0.403 | -0.11
O=C1C2C=CC(C(O)c3c(F)cccc3Cl)N(Nc3ccccc3)C2C(=O)N1c1ccccc1 (stereo not given) | 0.947 | -1.48 (inactive) | -0.478 (inactive) | 0.693 (inactive) | -0.131 (inactive) | -0.679 (inactive) | 0.302 (inactive) | 1.28 (inactive) | 0.284 | 0.0975
COC(=O)[C@@]1(Cc2ccc(F)cc2)[C@H]2c3cc(C(=O)N(C)C)n(CC4CC4)c3C[C@H]2CN1C(=O)c1ccccc1 | -0.881 | 1.78 (inactive) | -1.37 (inactive) | -0.0778 (inactive) | 0.206 (inactive) | 0.479 (inactive) | -0.868 (inactive) | -0.398 (inactive) | -2.09 | 0.454
CC(=O)n1cc(C(O)C2C=CC3C(=O)N(C)C(=O)C3N2Nc2ccccc2)c2ccccc21 (stereo not given) | 0.362 | 0.125 (inactive) | -1.2 (inactive) | 0.0365 (inactive) | 1.07 (inactive) | 0.135 (inactive) | -0.321 (inactive) | -0.306 (inactive) | -1.11 | 0.229
CCCCC(O)C1C=CC2C(=O)N(c3ccccc3)C(=O)C2N1Nc1ccccc1F (stereo not given) | -0.8 | -0.42 (inactive) | -0.459 (inactive) | -0.365 (inactive) | 1.14 (inactive) | -0.182 (inactive) | -0.221 (inactive) | 0.128 (inactive) | -0.786 | 0.691
COCCCNC(=O)C1N=C(c2ccc(OCCCO)cc2)N(c2ccccc2)O1 (stereo not given) | 0.522 | -0.5 (inactive) | -0.441 (inactive) | 0.0216 (inactive) | -1.45 (inactive) | 0.254 (inactive) | 0.516 (inactive) | 1.03 (inactive) | 0.694 | 0.819
CCCC=C(CCC)[C@@H](NC(=O)Oc1ccc(F)cc1)c1ccc(C(=O)OC)cc1 | 1.01 | 1.21 (inactive) | 0.0374 (inactive) | 0.58 (inactive) | 0.535 (inactive) | 1.2 (inactive) | -0.0379 (inactive) | 0.0821 (inactive) | -1.94 | 0.248
C=C(CCCC)C(=O)CC[C@@H](OC(=O)c1cccnc1)c1ccc(CO)o1 | 0.154 | -0.594 (inactive) | -0.16 (inactive) | -1.05 (inactive) | 0.555 (inactive) | 0.0671 (inactive) | 0.186 (inactive) | -0.0608 (inactive) | 0.0739 | 0.0256
COc1ccc(C(O)C2C=CC3C(=O)N(c4ccccc4)C(=O)C3N2Nc2ccccc2F)cc1OCc1ccccc1 (stereo not given) | -0.299 | -0.737 (inactive) | -1.66 (inactive) | -0.318 (inactive) | 1.11 (inactive) | -0.0242 (inactive) | -0.472 (inactive) | 0.226 (inactive) | -1.55 | 0.0158
CCN(CC)c1ccc(N2CC=CC34O[C@@H]5/C=C\CCC(C)OC(=O)C5[C@H]3C(=O)N(C(CO)C(C)C)[C@@H]4C2=O)cc1 (stereo not given in full) | -0.364 | 0.0948 (inactive) | 0.509 (inactive) | -2.68 (inactive) | -0.525 (inactive) | -0.185 (inactive) | 0.496 (inactive) | 0.767 (inactive) | 0.259 | 0.0049
COc1ccc(CCN2C(=O)[C@@]3(c4ccc([N+](=O)[O-])cc4)CC(=O)N(C4CCCCC4)[C@@H]3c3ccc(CO)cc32)cc1 | -0.356 | 1.37 (inactive) | -0.672 (inactive) | -25.9 (active) | 0.944 (inactive) | -0.582 (inactive) | -0.0051 (inactive) | -0.0209 (inactive) | -0.749 | -0.167
[N-]=[N+]=NCc1ccccc1[C@@H]1OC(c2ccc(OCCCO)cc2)=N[C@]1(CCS(=O)(=O)c1ccccc1)C(=O)NCc1ccccc1 | 0.239 | 0.743 (inactive) | -0.304 (inactive) | 0.59 (inactive) | 0.882 (inactive) | 0.797 (inactive) | 0.198 (inactive) | -0.678 (inactive) | 0.144 | 0.194
[N-]=[N+]=Nc1ccccc1[C@H]1OC(c2ccc(OCCCO)cc2)=N[C@@]1(Cc1ccccc1)C(=O)O | 0.615 | -0.967 (inactive) | -0.149 (inactive) | 1.12 (inactive) | 0.631 (inactive) | 0.222 (inactive) | 0.451 (inactive) | 0.534 (inactive) | -0.434 | 0.0735
C=CCN(Cc1ccccc1)C(=O)C(c1cccs1)N(CCOCCO)C(=O)/C=C\C(=O)O (stereo not given) | -0.393 | -1.1 (inactive) | 0.666 (inactive) | -1.37 (inactive) | 0.661 (inactive) | -0.947 (inactive) | 0.441 (inactive) | 1.05 (inactive) | 0.463 | 0.223
[N-]=[N+]=NCc1ccccc1[C@H]1OC(c2ccc(OCCCO)cc2)=N[C@@]1(Cc1ccccc1)C(=O)NCc1ccccc1 | 0.294 | -0.223 (inactive) | -0.666 (inactive) | -0.407 (inactive) | 0.702 (inactive) | 0.747 (inactive) | 0.431 (inactive) | 0.0009 (inactive) | -0.34 | 0.58
O=C1OCC=C[C@H]2OC34C=CCN(CCN5CCOCC5)C(=O)[C@H]3N(CCCO)C(=O)[C@@H]4[C@@H]12 (stereo not given in full) | -0.31 | -0.187 (inactive) | -1.4 (inactive) | -0.283 (inactive) | -0.385 (inactive) | 0.451 (inactive) | -0.514 (inactive) | -1.15 (inactive) | -0.0279 | 0.0222
C=CCOC(=O)[C@H]1[C@@H]2C(=O)O[C@@H](c3ccccc3)[C@@H](c3ccccc3)N2[C@@H](c2ccc(OCCOC(=O)[C@@H]3C[C@@H]4C(=O)N5CCC[C@H]5C(=O)N4[C@@H]3c3cccc(OCCO)c3)cc2)[C@]12C(=O)Nc1ccccc12 | -1 | 1.15 (inactive) | 0.0098 (inactive) | 0.613 (inactive) | 2.06 (inactive) | 1.76 (inactive) | -0.701 (inactive) | -1.5 (inactive) | -0.0769 | -0.22
C=CCC(OC(C)=O)[C@@H]1[C@@H](N(Cc2ccc(-c3ccccc3)cc2)C(=O)Cc2ccc(F)cc2)c2cc(OCCCO)ccc2N1C(=O)c1ccc(-c2ccccc2)cc1 (stereo not given in full) | 1.27 | -1.65 (inactive) | 1.4 (inactive) | -1.46 (inactive) | -0.124 (inactive) | -1.34 (inactive) | 0.904 (inactive) | 1.6 (inactive) | 1.48 | -0.296
O=C1C2C=CC(C(O)C3CCCCC3)N(Nc3ccc([N+](=O)[O-])cc3)C2C(=O)N1c1ccccc1 (stereo not given) | -1.13 | 0.581 (inactive) | -0.772 (inactive) | 1.14 (inactive) | 0.409 (inactive) | 1.09 (inactive) | -0.915 (inactive) | -1.96 (inactive) | -0.675 | 0.242
CC(C)OC(=O)C=C1C[C@@H](c2ccccc2C(F)(F)F)O[C@@H](c2ccccc2C(F)(F)F)O1 | -0.111 | 0.0349 (inactive) | 0.493 (inactive) | -1.12 (inactive) | -0.212 (inactive) | 0.123 (inactive) | -1.23 (inactive) | 0.217 (inactive) | -0.818 | 0.193
CN1C(=O)C2C=CC(C(O)C3CCCCC3)N(Nc3ccc([N+](=O)[O-])cc3[N+](=O)[O-])C2C1=O (stereo not given) | -0.248 | 0.819 (inactive) | -0.778 (inactive) | -0.877 (inactive) | -0.159 (inactive) | -0.0006 (inactive) | -0.719 (inactive) | -0.556 (inactive) | -0.373 | 0.618
O=C(NCc1ccccc1)[C@@]1(Cc2ccccc2)N=C(c2ccc(OCCCO)cc2)O[C@H]1c1ccccc1 | -0.0664 | 0.629 (inactive) | -1.67 (inactive) | 0.987 (inactive) | 0.494 (inactive) | 1.7 (inactive) | 0.482 (inactive) | -0.3 (inactive) | -2.66 | -0.0563
C=CC[C@]1(C(=O)NCCCOC)N=C(c2ccc(OCCCO)cc2)O[C@H]1c1ccccc1N=[N+]=[N-] | 0.632 | 0.215 (inactive) | -0.894 (inactive) | 1.1 (inactive) | 1.79 (inactive) | 0.571 (inactive) | 0.961 (inactive) | -0.615 (inactive) | -1.04 | 0.262
